# From PubChem BioAssay (Tox21)
# Several values for one entry are separate records, joined by “and”; a condition that tells them apart may be missing. Identical values can stand only once. Results filed as inconclusive are left out. Entries that show only a call come without a potency. Where a structure was tested more than once in an assay, its records may differ in their call. Activity calls are given as the source filed them. Unless noted, calls come from the whole dose curve.
# What was measured:
# [1] = Nuclear factor erythroid 2-related factor 2/antioxidant responsive element (Nrf2/ARE) small molecule agonists: qHTS cell viability counter screen in human keratinocytes (AID 1919968; active = well fitted curve in the direction sought with a large enough effect in the repeat runs; an effect the other way counts as inactive or inconclusive; note: nearly all actives have a fitted effect of over 55% in size; note: potency is the fitted concentration of half-maximal effect)
# How it was run: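 Measured as CellTiter-Fluor fluorescence, this readout tracks cytotoxicity in the same wells as the ARE-luciferase screen. HaCaT reporter cells (1,500/well) received compounds after a 5 h pre-incubation and were exposed for 23 h.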
# [2] = target: Gonadotropin-releasing hormone receptor (Homo sapiens) (UniProt P30968); experiment: Human gonadotropin-releasing hormone receptor (GnRHR) small molecule agonists, calcium flux assay in GnRHR-HEK293 cells (AID 1920063); note: nearly all actives have a fitted effect of over 35% in size
# How it was run: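 Fluorescence kinetics (480 nm excitation, 540 nm emission; 3 min, 1 s steps) report calcium mobilisation in human GnRHR-HEK293 cells in agonist mode. Dye incubation: 1 h, 37 C.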
# [3] = target: KiSS-1 receptor (Homo sapiens) (UniProt Q969F8); experiment: Human kisspeptin (KISS1R) small molecule agonists, calcium flux assay in KISS1R-HEK293 cells (AID 1920064; active = well fitted curve in the direction sought with a large enough effect in the repeat runs; an effect the other way counts as inactive or inconclusive)
# How it was run: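 Measures KISS1R agonism through calcium-sensitive dye fluorescence in stably transfected HEK293 cells, read for 3 min after pin-tool compound delivery; 15-point titrations in triplicate.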
# [4] = G protein-coupled receptor (GPCR) small molecule agonists, calcium flux assay: HEK293 wild type cell line counter screen (AID 1920065)
# How it was run: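 Readout: fluorescence at 480 nm excitation/540 nm emission, sampled at 1 s intervals for 3 min. Cells had been cultured 18 h, then dye-loaded 1 h at 37 C before compound or ATP addition.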
# [5] = p53 small molecule agonists, cell-based qHTS assay with human liver microsomes (AID 1963577); note: potency is the fitted concentration of half-maximal effect
# How it was run: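 Compounds act here after metabolic activation: human liver microsomes and NADPH, both at 0.5 mg/mL final, were co-added to p53RE-bla cells. Incubation ran 16 h at 37 C, followed by LiveBLAzer detection.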
# [6] = p53 small molecule agonists, cell-based qHTS assay with rat liver microsomes (AID 1963578)
# How it was run: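 Read-out is beta-lactamase reporter fluorescence (LiveBLAzer, 2 h, room temperature, dark) in p53RE-bla cells treated 16 h at 37 C with compound, rat liver microsomes and NADPH, both 0.5 mg/mL final.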
# [7] = p53 small molecule agonists, cell-based qHTS assay with human liver microsomes: qHTS cell viability counter screen (AID 1963579); note: nearly all actives have a fitted effect of over 45% in size; note: potency is the fitted concentration of half-maximal effect
# How it was run: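 Cells carrying the p53 response-element beta-lactamase reporter are treated for 16 h at 37 C with test compounds in the presence of human liver microsomes and NADPH (both 0.5 mg/mL final); ATP-based CellTiter-Glo luminescence then reports viability.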
# [8] = p53 small molecule agonists, cell-based qHTS assay with rat liver microsomes: qHTS cell viability counter screen (AID 1963580); note: nearly all actives have a fitted effect of over 45% in size
# How it was run: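 In HCT-116 cells carrying a p53 response element-bla reporter, compounds were metabolically activated in situ by rat liver microsomes with NADPH over 16 h. Cell ATP content then served as the cytotoxicity measure.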
# [9] = p53 small molecule agonists, cell-based qHTS assay: qHTS cell viability counter screen (AID 1963581); note: nearly all actives have a fitted effect of over 45% in size
# How it was run: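 In the same plates used for the p53 bla reporter, HCT-116 cells given compounds for 16 h at 37 C received CellTiter-Glo; luminescence was recorded 30 min later at room temperature.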
# [10] = p53 small molecule agonists, cell-based qHTS assay (AID 1963582; active = well fitted activation curve with a large enough effect in the signal ratio in the repeat runs, not every such curve was filed as active; the % refers to the signal ratio)
# How it was run: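 Compounds are pin-transferred in DMSO onto p53RE-bla cells and incubated 16 h at 37 C. The B/G FRET beta-lactamase substrate is then applied for 2 h at RT and fluorescence recorded.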
# [11] = target: 5-hydroxytryptamine receptor 2A (Homo sapiens) (UniProt P28223); experiment: 5-hydroxytryptamine receptor 2A (HTR2A) small molecule antagonists, cell-based qHTS assay (AID 1963586); note: nearly all actives have a fitted effect of over 45% in size
# How it was run: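 Antagonist-mode intracellular calcium assay: DOI (4 nM) added after 5 min compound pre-incubation at room temperature to dye-loaded HTR2A-CHO cells. Fluorescence followed for 3 min, sampled every second.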
# [12] = target: 5-hydroxytryptamine receptor 2A (Homo sapiens) (UniProt P28223); experiment: 5-hydroxytryptamine receptor 2A (HTR2A) small molecule agonists, cell-based qHTS assay (AID 1963587); note: nearly all actives have a fitted effect of over 30% in size; note: potency is the fitted concentration of half-maximal effect
# How it was run: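 HTR2A-CHO cells, plated 18 h at 37 C/5% CO2, dye-loaded 1 h at 37 C; compounds in DMSO added by pin tool (agonist mode). Intracellular calcium flux read as kinetic fluorescence on FDSS over 2 min at 1 s intervals.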
# [13] = target: Muscarinic acetylcholine receptor M1 (Homo sapiens) (UniProt P11229); experiment: Cholinergic receptor muscarinic 1 (CHRM1) small molecule antagonists, cell-based qHTS assay (AID 1963588); note: nearly all actives have a fitted effect of over 40% in size
# How it was run: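 CHRM1-CHO calcium-flux assay, antagonist mode. Cells were seeded 18 h, dye-loaded 1 h at 37 C and given compound for 5 min at RT, then acetylcholine was added at 50nM. FDSS fluorescence was read 3 min; 15 concentrations, three runs.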
# [14] = target: Muscarinic acetylcholine receptor M1 (Homo sapiens) (UniProt P11229); experiment: Cholinergic receptor muscarinic 1 (CHRM1) small molecule agonists, cell-based qHTS assay (AID 1963589); note: nearly all actives have a fitted effect of over 35% in size
# How it was run: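 Each compound was tested at 15 concentrations across three independent runs on dye-loaded CHO cells stably expressing human CHRM1, reading intracellular calcium fluorescence kinetically at 1 sec intervals.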
# [15] = cAMP Responsive Elements (CRE) small molecule agonists, cell-based qHTS assay (AID 1963590)
# How it was run: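 Cell line: CRE-bla HEK 293T; medium DMEM/10% dialyzed FBS/0.1 mM NEAA/1 mM pyruvate/25 mM HEPES; 3 h compound exposure; beta-lactamase FRET readout after 2 h substrate loading at RT.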
# [16] = cAMP Responsive Elements (CRE) small molecule antagonists, cell-based qHTS assay (AID 1963591; active = well fitted inhibition curve with a large enough effect in the signal ratio in the repeat runs, not every such curve was filed as active; the % refers to the signal ratio; note: potency is the fitted concentration of half-maximal effect)
# How it was run: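 Inhibition of NKH477-driven (0.25 uM final) CRE-beta-lactamase signal in HEK293T cells, 3 h compound exposure at 37 °C, detected by FRET substrate fluorescence.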
# [17] = target: D(2) dopamine receptor (Homo sapiens) (UniProt P14416); experiment: Dopamine D2 receptor (DRD2) small molecule agonists, cell-based qHTS assay (AID 1963594); note: nearly all actives have a fitted effect of over 35% in size
# How it was run: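 HEK293 cells stably expressing DRD2 were cultured 24 h at 37 C, then given Ro20-1724 (0.1 mM final) and compounds for 10 min at room temperature. NKH477 (200nM) was then added for 30 min. cAMP was read by HTRF.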
# [18] = target: D(2) dopamine receptor (Homo sapiens) (UniProt P14416); experiment: Dopamine D2 receptor (DRD2) small molecule antagonists, cell-based qHTS assay (AID 1963595; active = well fitted inhibition curve with a large enough effect in the signal ratio in the repeat runs, with a control signal flat; the % refers to the signal ratio)
# How it was run: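 HEK293 cells stably expressing DRD2, preincubated with 0.1 mM Ro20-1724 and compounds 10 min, were stimulated with 200 nM NKH477 plus 12 nM quinpirole for 30 min at room temperature; cAMP measured by HTRF (665/620 nm).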
# [19] = target: Beta-2 adrenergic receptor (Homo sapiens) (UniProt P07550); experiment: Adrenergic beta2 receptor (ADRB2) small molecule antagonists, cell-based qHTS assay (AID 1963592); note: series mostly up to about 92 µM; nearly all actives have a fitted effect of over 50% in size
# How it was run: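 Cells (CHO, stable ADRB2 overexpression) incubated 18-20hr at 37C; compounds added from DMSO; agonist mix (1nM isoproterenol, 100uM IBMX, 25uM Ro-20-1724) added; 0.5hr RT; d2-cAMP and anti-cAMP-cryptate added; 1hr RT; 665/615 nm read.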
# [20] = target: Beta-2 adrenergic receptor (Homo sapiens) (UniProt P07550); experiment: Adrenergic beta2 receptor (ADRB2) small molecule agonists, cell-based qHTS assay (AID 1963593);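 note: CHO cells stably overexpressing human ADRB2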
# How it was run: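 CHO cells stably over-expressing ADRB2 were plated overnight at 37C, then dosed with compounds plus a stimulation mix containing 100uM IBMX and 25uM Ro-20-1724 for 0.5hr at room temperature. cAMP was measured by HTRF competition, 1hr.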
# Muscarinic acetylcholine receptor M1 (Homo sapiens), sequence (P11229 whole entry, looked up): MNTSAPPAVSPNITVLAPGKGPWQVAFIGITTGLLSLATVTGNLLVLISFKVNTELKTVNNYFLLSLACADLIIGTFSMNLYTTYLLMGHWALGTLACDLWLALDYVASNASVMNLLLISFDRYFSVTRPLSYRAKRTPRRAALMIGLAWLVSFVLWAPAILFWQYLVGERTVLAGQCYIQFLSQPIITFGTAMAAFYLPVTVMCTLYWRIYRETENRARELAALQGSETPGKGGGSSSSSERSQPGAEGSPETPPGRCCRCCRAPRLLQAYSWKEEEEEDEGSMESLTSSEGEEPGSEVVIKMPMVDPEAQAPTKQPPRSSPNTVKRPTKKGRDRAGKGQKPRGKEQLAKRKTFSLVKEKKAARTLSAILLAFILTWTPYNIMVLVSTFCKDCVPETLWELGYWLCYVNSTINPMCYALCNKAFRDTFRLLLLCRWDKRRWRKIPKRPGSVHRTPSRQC
# 5-hydroxytryptamine receptor 2A (Homo sapiens), sequence (P28223 whole entry, looked up): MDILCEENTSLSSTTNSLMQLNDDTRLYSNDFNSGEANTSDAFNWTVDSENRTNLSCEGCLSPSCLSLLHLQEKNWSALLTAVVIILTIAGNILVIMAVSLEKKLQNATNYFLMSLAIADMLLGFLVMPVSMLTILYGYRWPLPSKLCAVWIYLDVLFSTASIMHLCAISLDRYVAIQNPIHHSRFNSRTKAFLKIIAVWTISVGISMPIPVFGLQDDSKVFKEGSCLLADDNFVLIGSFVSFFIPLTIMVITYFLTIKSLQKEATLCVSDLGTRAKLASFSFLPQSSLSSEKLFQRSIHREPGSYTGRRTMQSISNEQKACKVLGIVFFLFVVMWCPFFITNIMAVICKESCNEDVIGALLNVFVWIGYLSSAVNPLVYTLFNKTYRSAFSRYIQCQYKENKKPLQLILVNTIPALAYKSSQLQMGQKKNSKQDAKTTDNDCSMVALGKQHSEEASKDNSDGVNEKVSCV
# KiSS-1 receptor (Homo sapiens), sequence (Q969F8 whole entry, looked up): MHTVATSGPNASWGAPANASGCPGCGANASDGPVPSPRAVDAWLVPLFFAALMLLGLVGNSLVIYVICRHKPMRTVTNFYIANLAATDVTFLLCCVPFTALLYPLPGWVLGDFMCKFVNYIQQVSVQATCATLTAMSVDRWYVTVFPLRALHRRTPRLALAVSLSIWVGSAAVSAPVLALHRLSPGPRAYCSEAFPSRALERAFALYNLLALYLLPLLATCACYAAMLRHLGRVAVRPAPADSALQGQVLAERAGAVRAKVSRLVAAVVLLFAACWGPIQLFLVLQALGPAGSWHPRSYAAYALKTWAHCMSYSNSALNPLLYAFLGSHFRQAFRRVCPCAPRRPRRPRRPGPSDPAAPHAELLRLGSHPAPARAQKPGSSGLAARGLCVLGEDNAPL
# Gonadotropin-releasing hormone receptor (Homo sapiens), sequence (P30968 whole entry, looked up): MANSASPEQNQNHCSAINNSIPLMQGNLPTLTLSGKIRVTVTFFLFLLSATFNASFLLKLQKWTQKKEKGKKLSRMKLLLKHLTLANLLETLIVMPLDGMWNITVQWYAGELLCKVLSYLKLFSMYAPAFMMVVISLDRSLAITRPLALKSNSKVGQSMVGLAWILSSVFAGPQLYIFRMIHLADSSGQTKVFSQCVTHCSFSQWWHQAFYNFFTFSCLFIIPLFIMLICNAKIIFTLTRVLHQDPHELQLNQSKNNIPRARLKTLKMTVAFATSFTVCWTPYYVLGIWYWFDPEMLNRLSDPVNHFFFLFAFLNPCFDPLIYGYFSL
# Beta-2 adrenergic receptor (Homo sapiens), sequence (P07550 whole entry, looked up): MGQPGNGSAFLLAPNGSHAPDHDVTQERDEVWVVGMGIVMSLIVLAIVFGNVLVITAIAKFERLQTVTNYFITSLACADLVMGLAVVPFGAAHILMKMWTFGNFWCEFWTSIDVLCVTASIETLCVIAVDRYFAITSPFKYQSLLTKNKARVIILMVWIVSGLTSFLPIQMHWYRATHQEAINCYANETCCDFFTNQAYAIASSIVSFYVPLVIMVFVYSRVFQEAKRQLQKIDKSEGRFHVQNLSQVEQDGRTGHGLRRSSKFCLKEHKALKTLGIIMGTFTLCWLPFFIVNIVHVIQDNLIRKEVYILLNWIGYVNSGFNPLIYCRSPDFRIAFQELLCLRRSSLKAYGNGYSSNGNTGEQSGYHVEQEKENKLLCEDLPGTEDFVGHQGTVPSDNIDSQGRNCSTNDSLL
# D(2) dopamine receptor (Homo sapiens), sequence (P14416 whole entry, looked up): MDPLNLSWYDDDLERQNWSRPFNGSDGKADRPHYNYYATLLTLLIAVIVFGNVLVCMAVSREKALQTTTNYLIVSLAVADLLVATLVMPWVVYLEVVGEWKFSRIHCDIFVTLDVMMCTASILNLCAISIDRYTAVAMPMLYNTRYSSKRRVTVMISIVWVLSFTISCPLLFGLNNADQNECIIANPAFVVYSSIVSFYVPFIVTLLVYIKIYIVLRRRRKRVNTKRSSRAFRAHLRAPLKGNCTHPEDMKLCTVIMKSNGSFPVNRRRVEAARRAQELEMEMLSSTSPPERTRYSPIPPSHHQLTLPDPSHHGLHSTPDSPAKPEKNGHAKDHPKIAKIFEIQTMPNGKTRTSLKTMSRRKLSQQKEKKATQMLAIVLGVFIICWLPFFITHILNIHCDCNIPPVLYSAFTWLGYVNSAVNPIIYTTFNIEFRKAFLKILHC
SMILES,Potency [1],Potency [2],Potency [3],Potency [4],Potency [5],Potency [6],Potency [7],Potency [8],Potency [9],Potency [10],Potency [11],Potency [12],Potency [13],Potency [14],Potency [15],Potency [16],Potency [17],Potency [18],Potency [19],Potency [20]
COc1cc(-c2ccc(N)c(OC)c2)ccc1N,inactive,inactive,inactive,inactive,inactive,inactive,inactive,inactive,inactive,inactive,inactive,inactive,inactive,inactive,inactive,inactive,inactive,inactive,,
CNc1cnn(-c2cccc(C(F)(F)F)c2)c(=O)c1Cl,inactive,inactive,inactive,inactive,inactive,inactive,inactive,inactive,inactive,inactive,,inactive,inactive,inactive,inactive,inactive,inactive,inactive,inactive,
N#CS,inactive,inactive,inactive,inactive,inactive,inactive,inactive,inactive,inactive,,inactive,inactive,inactive,inactive,inactive,inactive,inactive,inactive,inactive,inactive
CCC12COCN1COC2,inactive,inactive,inactive,inactive,inactive,inactive,inactive,inactive,inactive,,inactive,inactive,inactive,inactive,inactive,inactive,inactive,inactive,inactive,
CCC[CH2][Sn]([Cl])([Cl])[Cl],inactive,inactive,inactive,inactive,inactive,inactive,inactive,inactive,inactive,inactive,inactive,inactive,inactive,inactive,inactive,inactive,inactive,inactive,inactive,
CC(C)OC(=O)Nc1cccc(Cl)c1,inactive,inactive,inactive,inactive,inactive,inactive,inactive,inactive,inactive,inactive,inactive,inactive,inactive,inactive,inactive,,inactive,inactive,inactive,inactive
CCCCCCCCCCCCOS(=O)(=O)O,inactive,inactive,inactive,inactive,,,inactive,inactive,inactive,,inactive,inactive and 55 µM (active) and 49 µM (active),inactive,inactive,inactive,inactive,inactive,inactive,inactive,inactive
CC(Cl)CCl (configuration not stated),inactive,inactive,inactive,inactive,inactive,,inactive,inactive,inactive,inactive,,inactive,inactive,inactive,inactive,inactive,inactive,inactive,inactive,
Cl,inactive,inactive,inactive,inactive,,,inactive,inactive,inactive,,,inactive,inactive,inactive,inactive,inactive,inactive,inactive,inactive,inactive
O=C(CCl)c1ccc(Cl)cc1Cl,inactive and 11.9 µM (active),inactive,inactive,inactive,,,inactive,inactive,inactive,,inactive,inactive,inactive,inactive,inactive,inactive,inactive,inactive,inactive,
C=CC(=O)OCC(CC)CCCC (configuration not stated),inactive,inactive,inactive,inactive,inactive,,inactive,inactive,inactive,inactive,inactive,inactive,inactive,inactive,inactive,inactive,inactive,inactive,inactive,
CCOP(=S)(OCC)OP(=S)(OCC)OCC,inactive,inactive,inactive,inactive,18.2 µM (active),,inactive,,inactive,inactive,inactive,inactive,inactive,inactive,inactive,inactive,,inactive,inactive,inactive
Clc1ccc(COC(Cn2ccnc2)c2ccc(Cl)cc2Cl)cc1 (configuration not stated),45.3 µM (active) and 27.2 µM (active) and 13.3 µM (active),inactive,inactive,inactive,inactive,inactive,38 µM (active) and inactive,inactive,,,,,,,inactive,50.8 µM (active),inactive,,inactive,
Cc1cc(Cl)ccc1O,inactive,inactive,inactive,inactive,inactive,,inactive,inactive,inactive,inactive,inactive,inactive,inactive,inactive,inactive,inactive,,inactive,inactive,inactive
